# Results published in ChEMBL document CHEMBL3988442, “University of Dundee, Small-Polar-MMV Screening Library” (2021).
# In all, about 66,000 compounds went through this assay and about 960 (1.5%) showed an effect of 50% or more. This excerpt belongs to a sample that is enriched for strong results.
# Tested on: Trypanosoma brucei
# Test: Trypanosoma brucei 72 hour study
# Type: functional, organism-based
# Parameters: scale not given: in the data most compounds retested in dose-response had high values
compound,measurement,setting,value
CCC(C(=O)Nc1ccc2c(C)n[nH]c2c1)N1CCCC1=O (centres undefined),Percent Effect,"30 µM, 30.03 µM",6.301%
CCN1N=C(C(=O)N2CCCC(c3nc(C)cs3)C2)CCC1=O (centres undefined),Percent Effect,"30.3 µM, […]",-15.61%
same,Percent Effect,"10 mM, 10 mM as filed; unlikely as a test dose",-12.74%
O=C(C1CCOC1)N1CCN(CCn2cccn2)c2ncccc2C1.O=C(O)C(F)(F)F (centres undefined),Percent Effect,"30.3 µM, […]",-86.89%
O=C(O)C(F)(F)F.O=C(O)C(F)(F)F.O=C(O)C(F)(F)F.c1ccc(CO[C@H]2CO[C@@]3(CCCN(Cc4cccnc4)C3)C2)nc1,Percent Effect,"30 µM, 30.03 µM",-28.27%
CN1CCN(C(=O)c2cc3sccc3n2Cc2ccccc2Cl)CC1,Percent Effect,"30.3 µM, […]",25.89%
CN1CCN(C(=O)c2cc3sccc3n2Cc2ccccc2)CC1,Percent Effect,"30.3 µM, […]",20.51%
CN1CCN(C(=O)c2cc3sccc3n2Cc2ccc(Cl)cc2)CC1,Percent Effect,"30.3 µM, […]",99.49%
CC1CCCN(Cc2c(C3CC3)n(CC(=O)N(C)C)c3ncccc23)C1.Cl (centres undefined),Percent Effect,"30.3 µM, […]",-32.63%
N#CCCN(CC1CCCO1)C(=O)c1ccsc1 (centres undefined),Percent Effect,"30.3 µM, […]",16.66%
same,Percent Effect,"10 mM, 10 mM as filed; unlikely as a test dose",-43.52%
O=C(CN(CC(O)c1ccc(F)cc1)C1CC1)NCc1cccs1 (centres undefined),Percent Effect,"30 µM, 30.03 µM",-22.68%
Cc1nc(C)n(CC2CCCN2Cc2nc3ccccc3nc2C)n1 (centres undefined),Percent Effect,"30 µM, 30.03 µM",-3.332%
COc1ccc(C)cc1CN1CCCC1c1noc(C2CC2)n1 (centres undefined),Percent Effect,"30 µM, 30.03 µM",105.3%
COc1c(C)cnc(CN2CCCC2c2noc(C3CC3)n2)c1C (centres undefined),Percent Effect,"30 µM, 30.03 µM",-15.93%
COc1ccc(CN2CCCC2Cn2nc(C)nc2C)cc1F (centres undefined),Percent Effect,"30 µM, 30.03 µM",13.69%
Cc1nc(CN2CCCC2Cn2cccn2)nc2ccccc12 (centres undefined),Percent Effect,"30 µM, 30.03 µM",-97.44%
Cc1cnn(CC2CCCN2Cc2nc(C)c3ccccc3n2)c1 (centres undefined),Percent Effect,"30.3 µM, […]",99.14%
same,Percent Effect,"10 mM, 10 mM as filed; unlikely as a test dose",-68.59%
Cc1cc(CN2CCCC2c2noc(C3CC3)n2)c2ccccc2n1 (centres undefined),Percent Effect,"30 µM, 30.03 µM",8.829%
Cc1cnn(CC2CCCCN2Cc2nc(C)c3ccccc3n2)c1 (centres undefined),Percent Effect,"30.3 µM, […]",-8.505%
same,Percent Effect,"10 mM, 10 mM as filed; unlikely as a test dose",-58.92%
COc1ccc(C)cc1CN1CCCC1Cn1nc(C)nc1C (centres undefined),Percent Effect,"30 µM, 30.03 µM",103.3%
Cc1nc(C)n(CC2CCCN2Cc2nc(N)c3ccccc3n2)n1 (centres undefined),Percent Effect,"30 µM, 30.03 µM",-26.66%
COc1ccc(F)cc1CN1CCCC1Cn1nc(C)nc1C (centres undefined),Percent Effect,10 µM,-21.11%
Cc1nc(C)n(CC2CCCN2Cc2nc(C)c3ccccc3n2)n1 (centres undefined),Percent Effect,10 µM,-1.729%
same,Percent Effect,"30.3 µM, […]",68.42%
CC(C)CC(=O)N1CCC2(CC1)COCCN2Cc1ccc(F)cc1.O=C(O)C(F)(F)F,Percent Effect,"30 µM, 30.03 µM",17.24%
COc1ccc(C[C@H]2CNCC[C@@H]2OC)cc1.O=C(O)C(F)(F)F,Percent Effect,"30.3 µM, […]",-9.891%
C[C@@H]1CN(S(C)(=O)=O)C[C@]12CCN(Cc1cccnc1)C2=O.O=C(O)C(F)(F)F,Percent Effect,"30.3 µM, […]",-31.63%
Cc1cc(Cl)c(C)c(S(=O)(=O)N2CCN(Cc3ccncc3)CC2)c1Cl,Percent Effect,"30 µM, 30.03 µM",-52.63%
CNC(=O)[C@@H]1CN(C(=O)C2CCC2)C[C@H]1c1ccnc(N2CCCC2)n1.Cl,Percent Effect,"30.3 µM, […]",8.722%
Cn1cc(CCC(=O)N2C[C@@H]3CC[C@H](C2)N(Cc2ccccn2)C3)cn1,Percent Effect,"30.3 µM, […]",7.516%
CC(C)c1cc(NC(=O)CN2CCCC2c2noc(C(C)C)n2)on1 (centres undefined),Percent Effect,10 µM,-43.85%
same,Percent Effect,"30.3 µM, […]",0.3759%
CN(C(=O)NCc1ccncc1)C1CCCN(c2ccccc2)C1=O (centres undefined),Percent Effect,10 µM,-27.33%
COCCN1CCC2(CC1)CC(c1cccnc1)CO2.O=C(O)C(F)(F)F (centres undefined),Percent Effect,"30.3 µM, […]",-48.93%
Cc1c(C)n2c(SCC(=O)N3CCCCC3)nnc2[nH]c1=O,Percent Effect,"30.3 µM, […]",-16.73%
Cl.O=C1CC2(CCCNC2)C(=O)N1Cc1cccc(Cl)c1 (centres undefined),Percent Effect,"30.3 µM, […]",2.467%
CCC(C)NC(=O)Cn1c(Nc2cc(C)cc(C)c2)nc(C)cc1=O (centres undefined),Percent Effect,"30 µM, 30.03 µM",-43.03%
Cc1ccc(NCc2cncc3c2CCN(Cc2ccccn2)C3)nn1.Cl.Cl,Percent Effect,"30.3 µM, […]",-48.05%
O=C(O)C(F)(F)F.O=C([C@H]1CC[C@@H]2[C@@H](CCN2Cc2nccs2)O1)N1CCOCC1,Percent Effect,"30.3 µM, […]",-77.67%
NC[C@H]1CC[C@H](C(NC(=O)C2CC2)c2ccccn2)CC1 (some centres undefined),Percent Effect,"30.3 µM, […]",-27.22%
C/C(=C\c1ccccc1)CN1CCCC(c2nnc3n2CCNCC3)C1.Cl (centres undefined),Percent Effect,"30.3 µM, […]",-29.45%
O=C(O)C(F)(F)F.O=C(O)C(F)(F)F.O=C1CC(c2ccncc2)C2(CCN(Cc3ccc(F)cc3)CC2)N1 (centres undefined),Percent Effect,"30 µM, 30.03 µM",27.71%
Cc1ccc(CN2CCC[C@]3(C(=O)O)CN(CC4CC4)C[C@@H]3C2)s1.O=C(O)C(F)(F)F.O=C(O)C(F)(F)F,Percent Effect,"30.3 µM, […]",-73.23%
CCCn1c(C)c(CC(=O)NCCC(N)=O)c2c1CC(C)(C)CC2=O,Percent Effect,"30 µM, 30.03 µM",-41.08%
Cc1nc(NC(=O)c2ccc(-n3ncc(C#N)c3N)cc2)sc1C,Percent Effect,10 µM,-25.11%
Cc1cnn(CC2CCCCN2Cc2nc(N)c3ccccc3n2)c1 (centres undefined),Percent Effect,"30 µM, 30.03 µM",14.94%
Nc1nc(CN2CCCC2Cn2cncn2)nc2ccccc12 (centres undefined),Percent Effect,10 µM,-61.59%
Cc1cnn(CC2CCCN2Cc2nc(N)c3ccccc3n2)c1 (centres undefined),Percent Effect,"30.3 µM, […]",51.47%
same,Percent Effect,"10 mM, 10 mM as filed; unlikely as a test dose",-16.65%
COCCN1CCn2cc(CNC(=O)c3cnn(C)c3)nc2C1.O=C(O)C(F)(F)F,Percent Effect,"30 µM, 30.03 µM",-33.8%
CC(C)CN1C[C@H]2C[C@H](C(=O)NC3CCC3)[C@@H](C1)O2.O=C(O)C(F)(F)F,Percent Effect,"30.3 µM, […]",-44.07%
Clc1cccc(-c2cccc(N3CCC(NC4CCOCC4)CC3)c2)c1,Percent Effect,"30 µM, 30.03 µM",100.7%
COc1cccc(-c2cccc(N3CCC(N[C@@H]4CCOC4)CC3)c2)c1,Percent Effect,"30 µM, 30.03 µM",9.147%
Cc1ccc(-c2cccc(N3CCC(NC4CCOCC4)CC3)c2)cc1,Percent Effect,"30 µM, 30.03 µM",8.614%
COC(=O)c1ccc(CNCc2ccn(C)n2)cc1,Percent Effect,"30.3 µM, […]",-7.529%
O=C(O)C(F)(F)F.O=C(O)C(F)(F)F.O=C1CCC2(CCN(Cc3ccc(F)cc3)CC2)N1CCN1CCCC1,Percent Effect,"30.3 µM, […]",-27.18%
Cc1nccc(-c2cccc(NCC(=O)N3CCCCCCC3)c2)n1,Percent Effect,"30 µM, 30.03 µM",-43.47%
Cc1nccc(-c2cccc(NCC(=O)N3CCc4sccc4C3)c2)n1,Percent Effect,"30 µM, 30.03 µM",51.17%
Cc1nccc(-c2cccc(NCC(=O)N3CCNC(=O)C3)c2)n1,Percent Effect,"30.3 µM, […]",13.04%
Cc1nccc(-c2cccc(NCC(=O)N3CCOCC3)c2)n1,Percent Effect,"30.3 µM, […]",18.69%
Cc1nccc(-c2cccc(NCC(=O)N3CCCC(C)C3)c2)n1 (centres undefined),Percent Effect,"30.3 µM, […]",89.85%
Cc1nccc(-c2cccc(NCC(=O)N3CCOC(C)C3)c2)n1 (centres undefined),Percent Effect,"30.3 µM, […]",18.9%
COc1cc(CNCC2CN(C3CC3)CCO2)cc(OC)c1.Cl (centres undefined),Percent Effect,"30 µM, 30.03 µM",10.22%
CC(C)CN1CCN(C(=O)c2ccncc2F)Cc2cccnc21.O=C(O)C(F)(F)F.O=C(O)C(F)(F)F,Percent Effect,"30 µM, 30.03 µM",-15.43%
NC1C=C(C(F)(F)F)NC=C1c1ccc(Cl)cc1 (centres undefined),Percent Effect,"30.3 µM, […]",-11.05%
COc1ccccc1N1CCC(CNCc2cccc(C#N)c2)C1 (centres undefined),Percent Effect,"30 µM, 30.03 µM",38.86%
COc1cccc(N2CCC(CNc3cc(C)nc4ncnn34)C2)c1 (centres undefined),Percent Effect,"30.3 µM, […]",-742.4%
COc1cccc(CNCC2CCN(CC(C)O)CC2)c1OC (centres undefined),Percent Effect,10 µM,-41.05%
COc1ccccc1N1CCC(CNCc2cccc(OC)c2OC)C1 (centres undefined),Percent Effect,"30 µM, 30.03 µM",106.6%
COc1cccc(N2CCC(CNC(=O)NCc3ccco3)C2)c1 (centres undefined),Percent Effect,"30 µM, 30.03 µM",0.1518%
COc1ccccc1N1CCC(CNCc2ccc(C#N)cc2)C1 (centres undefined),Percent Effect,"30.3 µM, […]",92.2%
same,Percent Effect,"10 mM, 10 mM as filed; unlikely as a test dose",66.86%
COc1ccc(CNCC2CCN(c3ccccc3OC)C2)cc1O (centres undefined),Percent Effect,"30.3 µM, […]",47.62%
same,Percent Effect,"10 mM, 10 mM as filed; unlikely as a test dose",-24.56%
COc1ccccc1N1CCC(CNCc2cccc(O)c2)C1 (centres undefined),Percent Effect,"30 µM, 30.03 µM",-1.533%
COc1cccc(N2CCC(CNCc3cccc(C#N)c3)C2)c1 (centres undefined),Percent Effect,"30.3 µM, […]",77.75%
same,Percent Effect,"10 mM, 10 mM as filed; unlikely as a test dose",-19.99%
CC(=O)N1CCC(Nc2cc(F)ccc2OCC2CCCO2)CC1 (centres undefined),Percent Effect,10 µM,-21.13%
COCC1CN(Cc2ccc(C)s2)Cc2nnn(C)c21.O=C(O)C(F)(F)F (centres undefined),Percent Effect,"30.3 µM, […]",-30.47%
O=C1C(NCc2nnc3n2CCCC3)CCN1c1ccccc1F (centres undefined),Percent Effect,10 µM,0.3109%
CN1[C@@H](C(=O)NCC2CC2)C[C@H]2CN(Cc3cccc(C#N)c3)C[C@H]21.O=C(O)C(F)(F)F.O=C(O)C(F)(F)F,Percent Effect,"30.3 µM, […]",-35.21%
CCN(C)c1ncnc2c1CCN(Cc1ccncc1)CC2.O=C(O)C(F)(F)F.O=C(O)C(F)(F)F.O=C(O)C(F)(F)F,Percent Effect,"30 µM, 30.03 µM",14.6%
CC1c2ncc(COc3cccnc3)n2CCN1Cc1ccco1 (centres undefined),Percent Effect,"30.3 µM, […]",-3.756%
CC(C)C1SCC(=O)Nc2c1cnn2-c1ccc(Cl)cc1 (centres undefined),Percent Effect,"30 µM, 30.03 µM",16.61%
CC(C)N(C)S(=O)(=O)c1ccc2c(c1)CCN(C(=O)c1cscn1)C2,Percent Effect,"30 µM, 30.03 µM",-38.59%
CN1CC[C@H](N(Cc2ccccc2)Cc2ccccc2)C[C@H](O)C1,Percent Effect,"30.3 µM, […]",67.88%
CN1CC[C@H](N(C)Cc2ccccc2)C[C@H](O)C1,Percent Effect,"30.3 µM, […]",-4.232%
CN1CC[C@H](N(Cc2ccccc2)CC2CC2)C[C@H](O)C1,Percent Effect,"30.3 µM, […]",2.753%
O=C(O)C(F)(F)F.O=C(c1ccsc1)N1CCO[C@@H]2CN(Cc3ccco3)CC[C@@H]2C1,Percent Effect,"30.3 µM, […]",-78.45%
CNC(=O)CN1CCOCC12CCN(CCc1ccccc1)CC2.O=C(O)C(F)(F)F.O=C(O)C(F)(F)F,Percent Effect,"30 µM, 30.03 µM",40.27%
CC(C)(C)C(NCC(=O)N1CCNC(=O)C1)c1ccccc1 (centres undefined),Percent Effect,"30 µM, 30.03 µM",-32.1%
CCc1nc(NS(=O)(=O)c2ccc(C)cc2Cl)no1,Percent Effect,"30 µM, 30.03 µM",33.48%
CCc1nc(NS(=O)(=O)c2ccc(F)cc2Cl)no1,Percent Effect,"30.3 µM, […]",-4.749%
CCc1nc(NS(=O)(=O)c2cc(C)c(F)cc2Cl)no1,Percent Effect,"30.3 µM, […]",54.01%
CN(C)C(=O)c1cnc2n1CCN(Cc1ccc3c(c1)OCO3)C2.O=C(O)C(F)(F)F,Percent Effect,"30.3 µM, […]",-102%
CC(O)CN1CCC(CNCc2cccc(OC(F)(F)F)c2)CC1 (centres undefined),Percent Effect,10 µM,16.76%
CC(O)CN1CCC(CNCc2cccc(Br)c2)CC1 (centres undefined),Percent Effect,"30 µM, 30.03 µM",-7.469%
CC(O)CN1CCC(CNCc2ccccc2OC(F)(F)F)CC1 (centres undefined),Percent Effect,"30 µM, 30.03 µM",-22.34%
CC(O)CN1CCC(CNCc2cccc(C(F)(F)F)c2)CC1 (centres undefined),Percent Effect,"30.3 µM, […]",86.87%
CC(O)CN1CCC(CNCc2cccc(Cl)c2)CC1 (centres undefined),Percent Effect,"30.3 µM, […]",36.81%
CC(O)CN1CCC(CNCc2ccc(OC(F)(F)F)cc2)CC1 (centres undefined),Percent Effect,10 µM,63.69%
